Records with an inconclusive call do not appear. Active and inactive are the calls of the source. The call rests on the fitted dose curve; in most records, active means well fitted curve in the direction sought with a large enough effect; inconclusive means small, poorly fitted or top-dose-only effect, or another doubt; inactive means no such curve, though single readings can be large; an effect the other way counts as inactive or inconclusive.
Key:
[1] = molecular target: Protein phosphatase 1D (Homo sapiens) (UniProt O15297); test: RapidFire Mass Spectrometry qHTS Assay for Modulators of WT P53-Induced Phosphatase 1 (WIP1) (AID 1347424); conditions: WIP1 dephosphorylation of phosphopeptide, RapidFire MS; series mostly up to 63 µM;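 further: amount of dephosphorylated VEPPL-S-QETFS peptide product formed by WIP1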
In short: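 RapidFire mass spectrometry measured dephosphorylated peptide after 5 min room-temperature reaction of 2 uM VEPPL-pS-QETFS with 10 nM WIP1 (50 mM Tris-HCl pH 7.5, 30 mM MgCl2, 0.1 mM EGTA, BSA), following 1 hr compound preincubation; 1 uM isotope-labelled product standard.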

[2] = molecular target: Calcium and integrin-binding protein 1 (Homo sapiens) (UniProt Q99828); test: Primary qHTS for Identification of Calcium Integrin Binding Protein 1 (CIB1) Competitor (AID 1508620); conditions: CIB1-GST / FITC-alphaIIb peptide fluorescence polarization; series mostly up to 114 µM;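 further: GST tagged CIB1 binding a fluorescein labelled alphaIIb integrin peptide tracer; top concentration of the series differs between compounds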
In short: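 CIB1-GST (1 uM final) and compound incubated 15 min at room temperature before adding FITC-alphaIIb peptide tracer (100 nM final). Competition for binding read by fluorescence polarization (ex 480, em 540) after another 15 min at room temperature.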

[3] = molecular target: Protein phosphatase 1D (Homo sapiens) (UniProt O15297); test: Rhodamine-PBP qHTS Assay for Modulators of WT P53-Induced Phosphatase 1 (WIP1) (AID 1347425); conditions: recombinant WIP1, Rhodamine-PBP phosphate fluorescence, real-time; series mostly up to 57.5 µM
In short: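 Steps: enzyme with Rh-PBP sensor and compounds, room-temperature incubation of 1 hr, baseline read, addition of VEPPL-pS-QETFS (10 uM final), kinetic fluorescence reads at 525/598 nm. Activity equals final minus baseline signal.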

[4] = Primary qHTS for inhibitors of La Crosse Virus (LACV) - induced cell death in SH-SY5Y cells (AID 1508616); conditions: SH-SY5Y LACV cytopathicity rescue, ATP luminescence, 6 d; series mostly up to 4.29 µM;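 further: top concentration of the series differs between compounds; higher means more rescue of cells from virus-induced death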
In short: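 Screening measures cell viability in LACV-infected SH-SY5Y cultures. Compound was added before virus (0.01 MOI), and ATP was detected by luminescence 6 days later.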

[5] = molecular target: Calcium and integrin-binding protein 1 (Homo sapiens) (UniProt Q99828); test: Confirmatory qHTS for Identification of Calcium Integrin Binding Protein 1 (CIB1) Competitor (AID 1508617); conditions: CIB1 binding competition assay, biochemical qHTS; series mostly up to 114 µM; further: nearly all actives have a fitted effect of over 65% in size
In short: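 Binding competition between test compounds and fluorescent alphaIIb peptide for 1 uM CIB1-GST is monitored by FP at 480/540 nm. Final compound range is up to 114 uM; unlabeled peptide serves as reference competitor.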

Measured: Potency

Protein phosphatase 1D (Homo sapiens), sequence (O15297 whole entry, looked up): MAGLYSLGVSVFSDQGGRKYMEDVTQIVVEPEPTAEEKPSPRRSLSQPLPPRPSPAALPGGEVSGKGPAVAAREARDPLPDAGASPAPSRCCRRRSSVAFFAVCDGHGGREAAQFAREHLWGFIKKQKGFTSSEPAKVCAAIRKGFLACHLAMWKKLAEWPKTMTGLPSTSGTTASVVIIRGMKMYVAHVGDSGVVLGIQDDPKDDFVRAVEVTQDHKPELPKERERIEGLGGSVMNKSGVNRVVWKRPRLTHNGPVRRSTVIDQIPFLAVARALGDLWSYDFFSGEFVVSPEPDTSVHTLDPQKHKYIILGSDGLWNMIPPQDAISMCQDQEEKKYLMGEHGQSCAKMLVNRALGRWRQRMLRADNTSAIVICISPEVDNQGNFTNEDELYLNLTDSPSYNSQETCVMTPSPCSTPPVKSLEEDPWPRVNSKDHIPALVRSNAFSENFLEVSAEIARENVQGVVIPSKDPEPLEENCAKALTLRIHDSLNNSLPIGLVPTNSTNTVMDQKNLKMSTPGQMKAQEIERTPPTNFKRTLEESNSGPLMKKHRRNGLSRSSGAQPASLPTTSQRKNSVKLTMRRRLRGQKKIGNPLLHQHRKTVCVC
Calcium and integrin-binding protein 1 (Homo sapiens), sequence (Q99828 whole entry, looked up): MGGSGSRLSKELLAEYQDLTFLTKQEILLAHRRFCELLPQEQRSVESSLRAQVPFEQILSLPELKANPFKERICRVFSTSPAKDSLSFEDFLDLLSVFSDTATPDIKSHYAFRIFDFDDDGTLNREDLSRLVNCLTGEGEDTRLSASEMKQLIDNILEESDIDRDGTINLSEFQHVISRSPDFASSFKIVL

Nc1ccc(C(=O)Nc2ccccc2N)cc1
inactive: [1] | [2]

CCCCC(=O)O[C@]1(C(=O)CO)CC[C@H]2[C@@H]3CCC4=CC(=O)CC[C@]4(C)[C@H]3[C@@H](O)C[C@@]21C
not listed: [5]
inactive: all other assays above

Cc1cc2c(cc1CC(=O)c1sccc1S(=O)(=O)Nc1onc(C)c1Cl)OCO2
inactive: [3] | [4] | [2]

CC(=O)OCC(=O)[C@@]1(OC(C)=O)[C@@H](C)C[C@H]2[C@@H]3C[C@H](F)C4=CC(=O)C=C[C@]4(C)[C@@]3(F)[C@@H](O)C[C@@]21C
inactive: [3] | [4] | [2]

COC1=CC(=O)C[C@@H](C)[C@]12Oc1c(Cl)c(OC)cc(OC)c1C2=O
not listed: [5]
inactive: all other assays above

CC1=C(C(=O)OC(C)C)C(c2cccc([N+](=O)[O-])c2)C(C(=O)OC2CN(C(c3ccccc3)c3ccccc3)C2)=C(N)N1 (stereo unspecified)
not listed: [5]
inactive: all other assays above

CC(=O)Oc1ccc2c(c1)CC[C@@H]1[C@@H]2CC[C@]2(C)[C@@H](O)CC[C@@H]12
not listed: [5]
inactive: all other assays above

C#C[C@]1(O)CC[C@H]2[C@@H]3CCC4=CC(=O)CC[C@@H]4[C@H]3CC[C@@]21C
inactive: [1] | [3] | [2]

COc1ccc(/C=C/C(=O)c2ccc(OC)cc2OC)cc1
not listed: [5]
inactive: all other assays above

O=C(Nc1ccc(Oc2ccc(Cl)cc2)c(Cl)c1)c1cc(I)cc(I)c1O
inactive: [1] | [4]

CCCCCCCCCCCCCCCC[N+](C)(C)CCN(Cc1ccc(OC)cc1)c1ncccn1
inactive: [3] | [5]

C[C@H]1C[C@H]2[C@@H]3CCC4=CC(=O)C=C[C@]4(C)[C@@]3(Cl)[C@@H](O)C[C@]2(C)[C@@]1(O)C(=O)CO
not listed: [5]
inactive: all other assays above

CC(=O)Oc1ccc(C(c2ccc(OC(C)=O)cc2)c2ccccn2)cc1
inactive: [3] | [4] | [2]

CCCC(=O)O[C@]1(C(=O)CO)CC[C@H]2[C@@H]3CCC4=CC(=O)CC[C@]4(C)[C@H]3[C@@H](O)C[C@@]21C
not listed: [5]
inactive: all other assays above

Source: PubChem BioAssay (NCATS)
